We go through five compounds from PubChem BioAssay (EPA / NIEHS).

Test [1] can be described thus: ATG_TCF_b_cat_CIS: Attagene CIS-FACTORIAL HepG2 Assay for human T-Cell-Factor with beta-catenin (TCF/b-cat) (AID 2282965; active means hit-call score of the fitted dose curve at least 0.9, where 1 is the maximum; inactive means score below 0.9). Particulars: HepG2 TCF/beta-catenin cis-reporter transcription, actives raise or lower the signal. The essentials:
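Endogenous transcription factor activity is captured through cis-promoter reporter constructs transiently introduced into human HepG2 liver cells. Induced reporter mRNA is measured after 24 h and fitted bidirectionally relative to DMSO.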

Test [2] can be described thus: ATG_TAL_CIS: Attagene CIS-FACTORIAL HepG2 Assay for human TAL Basal Promoter (AID 2282966; active means hit-call score of the fitted dose curve at least 0.9, where 1 is the maximum; inactive means score below 0.9;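 further: background control endpoint measuring basal TAL promoter reporter mRNA not a specific factor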). As to conditions: HepG2 Attagene cis-factorial TAL promoter reporter; actives raise or lower the signal. A digest of the protocol: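 Fluorescence of labelled reporter cDNA fragments, resolved by capillary electrophoresis, gave the readout. Human HepG2 liver cells carried transiently transfected cis-element reporter units and were treated for 24 hours; activity was fitted bidirectionally against DMSO.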

Test [3] in a line: ATG_TGFb_CIS: Attagene CIS-FACTORIAL HepG2 Assay for human Transforming Growth Factor (TGF) (AID 2282967; active means hit-call score of the fitted dose curve at least 0.9, where 1 is the maximum; inactive means score below 0.9). As to conditions: HepG2 Attagene CIS TGFb reporter, mRNA transcription; actives raise or lower the signal. The essentials: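 Transcript-level reporter readout: HepG2 transfectants, 24 h exposure, RNA to cDNA, reporter-specific PCR, fluorescent primer extension, capillary sizing against ROX standards. Gain- or loss-of-signal relative to DMSO.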

Test [4] in a line: ATG_VDRE_CIS: Attagene CIS-FACTORIAL HepG2 Assay for human Vitamin D Receptor Element (VDRE) (AID 2282968; active means hit-call score of the fitted dose curve at least 0.9, where 1 is the maximum; inactive means score below 0.9). As to conditions: HepG2 VDRE cis-reporter transcription, actives raise or lower the signal. The essentials: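 Reporter mRNA induction, quantified by capillary electrophoresis of fluorescently labelled RT-PCR products, was read 24 h after dosing HepG2 cells carrying transiently transfected cis-regulated reporter units; gain or loss relative to DMSO.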

The target of test [5] is Nuclear receptor subfamily 1 group I member 3 (Homo sapiens) (UniProt Q14994). The test can be described thus: ATG_CAR_TRANS: Attagene TRANS-FACTORIAL HepG2 Assay for human Constitutive Androstane Receptor (CAR) (AID 2282969).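 Further: activators raise reporter mRNA above DMSO so AC50 marks induction.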 Particulars: HepG2 Attagene TRANS-FACTORIAL CAR reporter. The essentials: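 Readout is reporter mRNA induction, quantified by fluorescent primer extension and capillary electrophoresis after RT-PCR. Cells were HepG2 transiently carrying chimeric NR-Gal4 constructs with GAL4-UAS reporters, treated for 24 h; activity scored upward from DMSO.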
Sequence of Nuclear receptor subfamily 1 group I member 3 (Homo sapiens) (Q14994 whole entry, looked up, the tested form may be a part): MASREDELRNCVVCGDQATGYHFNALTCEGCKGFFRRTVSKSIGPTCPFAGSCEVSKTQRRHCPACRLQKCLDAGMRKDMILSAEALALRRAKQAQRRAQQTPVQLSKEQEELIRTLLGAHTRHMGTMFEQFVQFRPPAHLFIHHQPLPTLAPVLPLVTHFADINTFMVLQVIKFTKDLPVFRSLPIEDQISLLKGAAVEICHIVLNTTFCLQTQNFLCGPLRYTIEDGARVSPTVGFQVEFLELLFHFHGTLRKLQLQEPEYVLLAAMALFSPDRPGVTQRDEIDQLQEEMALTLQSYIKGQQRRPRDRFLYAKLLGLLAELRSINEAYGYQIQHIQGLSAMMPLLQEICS

Test [6] addresses Estrogen receptor (Homo sapiens) (UniProt P03372). The test can be described thus: ATG_ERa_TRANS: Attagene TRANS-FACTORIAL HepG2 Assay for human Estrogen Receptor alpha (ERa) (AID 2282970). As to conditions: HepG2 Attagene TRANS ERa GAL4 reporter, mRNA. The essentials:
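Human liver HepG2, transient transfection of multiple GAL4-UAS reporter units; TRANS format (exogenous NR-Gal4 chimera). 24 h dosing. Readout: reporter mRNA, RT-PCR, 6-FAM primer extension, HpaI digest, capillary electrophoresis. Positive direction vs DMSO.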

The target in test [7] is X-box-binding protein 1 (Homo sapiens) (UniProt P17861). Put plainly: ATG_Xbp1_CIS: Attagene CIS-FACTORIAL HepG2 Assay for human X-box Binding Protein 1 (XBP1) (AID 2282972; active means hit-call score of the fitted dose curve at least 0.9, where 1 is the maximum; inactive means score below 0.9). Particulars: HepG2 XBP1 cis-element reporter, Attagene multiplex; actives raise or lower the signal. The essentials: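 HepG2 cells transiently transfected with multiple cis-element reporter units report endogenous TF activity; 24 h exposure, then reporter mRNA measured by RT-PCR, 6-FAM labelling, HpaI digestion and capillary electrophoresis. Bidirectional fitting versus DMSO.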
Sequence of X-box-binding protein 1 (Homo sapiens) (P17861 whole entry, looked up): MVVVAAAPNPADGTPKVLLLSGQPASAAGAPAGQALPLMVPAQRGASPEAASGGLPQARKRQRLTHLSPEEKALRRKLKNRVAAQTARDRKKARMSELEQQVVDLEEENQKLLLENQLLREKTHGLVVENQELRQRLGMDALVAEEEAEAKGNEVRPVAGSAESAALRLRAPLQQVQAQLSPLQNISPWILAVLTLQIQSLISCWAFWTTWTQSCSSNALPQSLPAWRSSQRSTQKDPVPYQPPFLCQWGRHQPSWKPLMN

The nature of test [8]: ATG_M_19_TRANS: Attagene TRANS-FACTORIAL HepG2 Assay for M19 Transcription Factor (Internal Marker) (AID 2282974). Particulars: HepG2 Attagene TRANS-FACTORIAL M19 internal marker reporter. A digest of the protocol:
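Transfected HepG2 (GAL4-UAS MRTUs), 24 h compound, TriZol RNA, DNase-treated RT, reporter PCR, FAM label, HpaI digest, CE fluorescence; gain vs DMSO.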

The target in test [9] is Oxysterols receptor LXR-alpha (Homo sapiens) (UniProt Q13133). The test can be described thus: ATG_LXRa_TRANS: Attagene TRANS-FACTORIAL HepG2 Assay for human Liver X Receptor alpha (LXRa) (AID 2282980). Particulars: HepG2 Attagene TRANS reporter, LXRa transactivation. A digest of the protocol:
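Transfect HepG2 with GAL4-UAS multiplex reporter constructs (TRANS format, chimeric receptor-GAL4); treat 24 h; extract RNA, reverse-transcribe, PCR-amplify, FAM-label, HpaI-digest; resolve fragments by capillary electrophoresis. Upward response vs DMSO.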

Test [10] has as its target Oxysterols receptor LXR-beta (Homo sapiens) (UniProt P55055). Put plainly: ATG_LXRb_TRANS: Attagene TRANS-FACTORIAL HepG2 Assay for human Liver X Receptor beta (LXRb) (AID 2282981). Particulars: HepG2 Attagene TRANS GAL4-LXRb reporter, mRNA. A digest of the protocol: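 Transient transfection HepG2 (multiplexed RTUs, GAL4-UAS); NR-Gal4 chimera; 24 h exposure; RNA → RT-PCR → 6-FAM primer extension → HpaI → CE; increase vs DMSO.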

Test [11] in a line: ATG_M_32_TRANS: Attagene TRANS-FACTORIAL HepG2 Assay for M32 Transcription Factor (Internal Marker) (AID 2282984).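 Further: transcript level of a background control reporter unit measured by RT-PCR and capillary electrophoresis.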 Particulars: HepG2 Attagene TRANS M32 internal marker reporter. The essentials: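 Measures reporter mRNA induction in human HepG2 liver cells after 24 h chemical treatment. Transcripts from transiently transfected GAL4-UAS reporter units are amplified, fluorescently labelled and sized by capillary electrophoresis; gain of signal relative to DMSO.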

In test [12] the target is Nuclear receptor subfamily 4 group A member 2 (Homo sapiens) (UniProt P43354). Put plainly: ATG_NURR1_TRANS: Attagene TRANS-FACTORIAL HepG2 Assay for human Nuclear Receptor Related Protein 1 (NURR1) (AID 2282985). Particulars: HepG2 Attagene TRANS reporter, mRNA readout. The essentials:
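Transient transfection of HepG2, human liver cells, with multiple GAL4-UAS reporter transcription units. Cells dosed 24 h, RNA isolated, reverse-transcribed, PCR-amplified, FAM-labelled, HpaI-digested, sized by capillary electrophoresis. DMSO served as negative control.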

Test [13] concerns the target Transcriptional activator Myb (Homo sapiens) (UniProt P10242). Put plainly: ATG_Myb_CIS: Attagene CIS-FACTORIAL HepG2 Assay for human Myeloblastosis (Myb) Proto-Oncogene Transcription Factor (AID 2282986; active means hit-call score of the fitted dose curve at least 0.9, where 1 is the maximum; inactive means score below 0.9). Particulars: HepG2 Attagene CIS-FACTORIAL Myb reporter transcription; actives raise or lower the signal. The essentials:
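After 24 h of compound dosing, total RNA from transfected HepG2 cells is reverse-transcribed and the reporter sequences amplified, labeled and separated by capillary electrophoresis. Values come from bidirectional fitting against DMSO.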

Test [14] deals with Steroid hormone receptor ERR1 (Homo sapiens) (UniProt P11474). The test can be described thus: ATG_ERRa_TRANS: Attagene TRANS-FACTORIAL HepG2 Assay for human Estrogen-Related Receptor alpha (ERRa) (AID 2282971). As to conditions: HepG2 Attagene TRANS reporter, ERRa transactivation. The essentials: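 Reporter transcript induction was quantified by RT-PCR and capillary electrophoresis of FAM-labelled, HpaI-cut products after 24 h treatment of HepG2 cells carrying transiently transfected GAL4-UAS reporter units and an exogenous ERRa-Gal4 fusion; activity scored as increase over DMSO.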

Test [15] is described as follows: ATG_GAL4_TRANS: Attagene TRANS-FACTORIAL HepG2 Assay for GAL4 (Internal Marker) (AID 2282976). As to conditions: HepG2 Attagene TRANS GAL4 internal marker reporter. The essentials: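 First, HepG2 cells were transfected with reporter units under GAL4-UAS control. Next, they were treated with chemical for 24 h. Finally, RNA was reverse-transcribed, PCR-amplified, FAM-labelled and resolved by capillary electrophoresis, with induction scored against DMSO.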

In test [16] the target is Estrogen-related receptor gamma (Homo sapiens) (UniProt P62508). Put plainly: ATG_ERRg_TRANS: Attagene TRANS-FACTORIAL HepG2 Assay for human Estrogen-Related Receptor gamma (ERRg) (AID 2282977).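 Further: hits increase reporter signal over DMSO so potencies reflect activators.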 Particulars: HepG2 Attagene TRANS reporter, ERRg transactivation. A digest of the protocol: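 Transfect HepG2 with multiple GAL4-UAS reporter transcription units; dose chemicals 24 h; isolate RNA, reverse-transcribe with oligo(dT), PCR-amplify, label with 6-FAM, digest with HpaI; size fragments by capillary electrophoresis. DMSO serves as negative control.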
Sequence of Estrogen-related receptor gamma (Homo sapiens) (P62508 whole entry, looked up, the tested form may be a part): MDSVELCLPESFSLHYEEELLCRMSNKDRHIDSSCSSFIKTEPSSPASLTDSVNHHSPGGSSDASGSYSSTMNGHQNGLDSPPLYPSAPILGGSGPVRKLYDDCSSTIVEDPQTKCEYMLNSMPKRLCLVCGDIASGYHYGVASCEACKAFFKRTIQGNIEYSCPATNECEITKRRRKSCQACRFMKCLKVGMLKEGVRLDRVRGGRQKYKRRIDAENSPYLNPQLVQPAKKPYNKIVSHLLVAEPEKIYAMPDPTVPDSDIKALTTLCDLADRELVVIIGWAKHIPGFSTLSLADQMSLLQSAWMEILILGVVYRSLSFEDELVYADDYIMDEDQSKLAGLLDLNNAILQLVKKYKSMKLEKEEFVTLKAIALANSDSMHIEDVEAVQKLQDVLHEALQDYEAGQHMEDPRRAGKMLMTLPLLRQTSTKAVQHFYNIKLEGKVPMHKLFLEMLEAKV

The target of test [17] is Bile acid receptor (Homo sapiens) (UniProt Q96RI1). The test can be described thus: ATG_FXR_TRANS: Attagene TRANS-FACTORIAL HepG2 Assay for Farnesoid X Receptor (FXR) (AID 2282979).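 Further: hits raise reporter mRNA above DMSO so AC50 marks FXR activation.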 Particulars: HepG2 Attagene TRANS FXR-GAL4 reporter transcription. The essentials:
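Transient transfection of HepG2 with multiplexed GAL4-UAS reporter units; exogenous FXR-GAL4 chimera. Dose 24 h → TriZol RNA → oligo(dT) RT → PCR, 6-FAM primer extension, HpaI cut → CE. Gain vs DMSO.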

Test [18] addresses Hepatocyte nuclear factor 4-alpha (Homo sapiens) (UniProt P41235). The test can be described thus: ATG_HNF4a_TRANS: Attagene TRANS-FACTORIAL HepG2 Assay for human Hepatocyte Nuclear Factor 4 alpha (HNF4a) (AID 2282982). As to conditions: HepG2 HNF4a transactivation reporter, mRNA readout. A digest of the protocol: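 Readout is fluorescent reporter-transcript fragments resolved by capillary electrophoresis after RT-PCR from HepG2 cells dosed for 24 h. Cells carried transfected GAL4-UAS reporter constructs measuring exogenous NR-GAL4 chimera activity; DMSO served as baseline.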

Inconclusive results are not listed. Calls of active or inactive are those of the source. How the source made its calls, unless noted: active means hit-call score of the fitted dose curve at least 0.9, where 1 is the maximum; inconclusive means response in the unintended direction; inactive means score below 0.9.

Sequence of Hepatocyte nuclear factor 4-alpha (Homo sapiens) (P41235 whole entry, looked up, the tested form may be a part): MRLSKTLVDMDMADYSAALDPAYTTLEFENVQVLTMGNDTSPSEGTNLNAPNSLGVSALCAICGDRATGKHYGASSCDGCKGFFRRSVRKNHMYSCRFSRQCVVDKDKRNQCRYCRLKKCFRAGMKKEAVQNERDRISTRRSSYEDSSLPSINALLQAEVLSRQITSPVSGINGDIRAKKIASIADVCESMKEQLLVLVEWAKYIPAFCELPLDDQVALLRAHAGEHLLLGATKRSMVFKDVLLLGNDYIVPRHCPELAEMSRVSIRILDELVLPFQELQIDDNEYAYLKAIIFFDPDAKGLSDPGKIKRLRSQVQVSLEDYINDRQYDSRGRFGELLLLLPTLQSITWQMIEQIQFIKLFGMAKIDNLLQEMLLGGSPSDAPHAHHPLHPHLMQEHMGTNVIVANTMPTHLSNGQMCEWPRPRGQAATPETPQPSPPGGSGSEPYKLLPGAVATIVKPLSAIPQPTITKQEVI
Sequence of Estrogen receptor (Homo sapiens) (P03372 whole entry, looked up, the tested form may be a part): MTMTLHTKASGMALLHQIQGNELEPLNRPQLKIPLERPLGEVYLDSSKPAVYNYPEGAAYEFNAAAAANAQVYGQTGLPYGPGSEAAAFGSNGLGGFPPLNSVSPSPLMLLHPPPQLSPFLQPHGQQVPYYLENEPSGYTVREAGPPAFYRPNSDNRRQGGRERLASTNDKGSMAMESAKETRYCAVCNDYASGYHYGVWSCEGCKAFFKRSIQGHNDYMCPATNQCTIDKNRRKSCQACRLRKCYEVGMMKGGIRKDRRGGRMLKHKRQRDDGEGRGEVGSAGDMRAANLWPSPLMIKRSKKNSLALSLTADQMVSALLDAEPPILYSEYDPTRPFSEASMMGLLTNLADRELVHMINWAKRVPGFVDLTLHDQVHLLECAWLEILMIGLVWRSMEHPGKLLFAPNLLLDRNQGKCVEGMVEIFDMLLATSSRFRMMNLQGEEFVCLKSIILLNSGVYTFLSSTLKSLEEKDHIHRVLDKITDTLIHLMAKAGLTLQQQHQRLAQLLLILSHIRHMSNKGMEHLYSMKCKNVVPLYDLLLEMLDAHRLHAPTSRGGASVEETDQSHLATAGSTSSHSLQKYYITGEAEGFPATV
Sequence of Transcriptional activator Myb (Homo sapiens) (P10242 whole entry, looked up): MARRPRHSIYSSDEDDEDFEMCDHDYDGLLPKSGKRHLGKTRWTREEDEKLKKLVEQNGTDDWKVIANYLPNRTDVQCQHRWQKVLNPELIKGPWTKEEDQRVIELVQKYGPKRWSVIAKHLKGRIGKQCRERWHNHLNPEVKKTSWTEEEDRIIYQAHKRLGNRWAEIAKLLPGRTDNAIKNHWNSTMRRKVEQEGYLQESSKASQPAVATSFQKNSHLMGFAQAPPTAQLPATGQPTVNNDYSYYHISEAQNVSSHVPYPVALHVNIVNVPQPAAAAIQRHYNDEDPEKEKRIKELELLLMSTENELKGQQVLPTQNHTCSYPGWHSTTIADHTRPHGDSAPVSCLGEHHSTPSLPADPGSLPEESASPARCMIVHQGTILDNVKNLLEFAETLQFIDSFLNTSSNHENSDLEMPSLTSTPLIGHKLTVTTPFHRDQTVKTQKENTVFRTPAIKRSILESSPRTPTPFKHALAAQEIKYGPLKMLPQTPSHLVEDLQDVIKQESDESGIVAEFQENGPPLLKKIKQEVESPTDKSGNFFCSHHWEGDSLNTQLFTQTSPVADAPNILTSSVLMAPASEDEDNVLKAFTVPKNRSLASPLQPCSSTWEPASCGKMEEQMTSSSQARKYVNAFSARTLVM
Sequence of Oxysterols receptor LXR-beta (Homo sapiens) (P55055 whole entry, looked up, the tested form may be a part): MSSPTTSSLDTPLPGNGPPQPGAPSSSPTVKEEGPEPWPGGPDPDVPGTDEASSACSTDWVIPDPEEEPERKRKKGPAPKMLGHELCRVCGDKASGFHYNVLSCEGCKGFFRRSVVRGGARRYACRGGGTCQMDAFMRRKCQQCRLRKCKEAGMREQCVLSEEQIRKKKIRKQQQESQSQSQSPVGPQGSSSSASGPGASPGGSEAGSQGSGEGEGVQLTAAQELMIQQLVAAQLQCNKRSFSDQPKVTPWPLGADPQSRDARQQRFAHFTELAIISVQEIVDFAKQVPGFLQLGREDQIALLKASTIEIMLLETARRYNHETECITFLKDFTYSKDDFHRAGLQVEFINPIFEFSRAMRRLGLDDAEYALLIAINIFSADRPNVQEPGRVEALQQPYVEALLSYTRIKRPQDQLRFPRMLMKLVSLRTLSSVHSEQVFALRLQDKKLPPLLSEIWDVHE
Sequence of Nuclear receptor subfamily 4 group A member 2 (Homo sapiens) (P43354 whole entry, looked up, the tested form may be a part): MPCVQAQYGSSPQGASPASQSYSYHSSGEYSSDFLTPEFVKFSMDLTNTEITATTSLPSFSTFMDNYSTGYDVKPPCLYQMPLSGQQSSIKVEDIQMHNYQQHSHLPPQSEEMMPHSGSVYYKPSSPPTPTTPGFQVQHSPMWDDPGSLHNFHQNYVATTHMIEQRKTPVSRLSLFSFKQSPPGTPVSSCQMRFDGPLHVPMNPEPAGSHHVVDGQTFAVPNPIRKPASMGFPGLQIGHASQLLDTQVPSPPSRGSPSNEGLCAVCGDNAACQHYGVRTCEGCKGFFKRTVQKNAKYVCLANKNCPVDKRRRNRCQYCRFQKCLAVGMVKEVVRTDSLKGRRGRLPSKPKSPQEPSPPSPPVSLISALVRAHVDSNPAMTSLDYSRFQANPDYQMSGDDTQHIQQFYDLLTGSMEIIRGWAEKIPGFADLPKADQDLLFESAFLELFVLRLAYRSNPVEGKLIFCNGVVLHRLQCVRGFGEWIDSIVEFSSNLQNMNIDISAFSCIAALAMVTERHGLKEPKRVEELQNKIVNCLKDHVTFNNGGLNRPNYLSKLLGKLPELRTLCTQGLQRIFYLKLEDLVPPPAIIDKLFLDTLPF
Sequence of Oxysterols receptor LXR-alpha (Homo sapiens) (Q13133 whole entry, looked up, the tested form may be a part): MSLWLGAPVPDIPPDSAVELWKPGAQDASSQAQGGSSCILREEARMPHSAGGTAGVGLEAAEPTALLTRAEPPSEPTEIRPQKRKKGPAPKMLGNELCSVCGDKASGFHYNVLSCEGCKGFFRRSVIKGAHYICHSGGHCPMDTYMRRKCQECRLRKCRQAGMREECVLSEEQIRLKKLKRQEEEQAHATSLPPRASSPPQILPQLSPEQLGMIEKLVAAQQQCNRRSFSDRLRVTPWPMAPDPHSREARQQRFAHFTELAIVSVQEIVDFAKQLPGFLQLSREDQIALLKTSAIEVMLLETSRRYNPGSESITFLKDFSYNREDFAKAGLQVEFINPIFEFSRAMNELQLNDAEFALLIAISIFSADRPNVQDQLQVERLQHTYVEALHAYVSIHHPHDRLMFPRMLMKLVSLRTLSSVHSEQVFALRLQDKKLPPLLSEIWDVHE
Sequence of Bile acid receptor (Homo sapiens) (Q96RI1 whole entry, looked up, the tested form may be a part): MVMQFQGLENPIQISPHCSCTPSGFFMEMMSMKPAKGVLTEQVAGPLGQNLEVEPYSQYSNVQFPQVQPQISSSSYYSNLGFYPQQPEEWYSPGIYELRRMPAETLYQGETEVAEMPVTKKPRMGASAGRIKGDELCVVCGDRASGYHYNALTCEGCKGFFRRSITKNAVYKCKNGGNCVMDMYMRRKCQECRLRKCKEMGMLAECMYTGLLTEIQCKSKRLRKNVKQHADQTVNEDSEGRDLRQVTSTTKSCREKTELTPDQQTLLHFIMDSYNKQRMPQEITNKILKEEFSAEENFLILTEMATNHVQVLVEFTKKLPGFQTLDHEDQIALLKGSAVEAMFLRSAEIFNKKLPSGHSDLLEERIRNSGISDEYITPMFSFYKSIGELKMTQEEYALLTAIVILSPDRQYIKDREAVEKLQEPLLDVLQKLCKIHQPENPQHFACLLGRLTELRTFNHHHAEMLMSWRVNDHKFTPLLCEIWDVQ

As for `O=c1c(O)c(-c2ccc(O)c(O)c2)oc2cc(O)cc(O)c12`, the compound was classed as inactive in test [1], in test [2], in [3], in test [4], in [5] and in [7]. In addition, the call in test [8], in test [9], in test [10], in test [11], in test [12] and in test [13] was inactive. Also, in test [6], the half-maximal activity concentration (AC50) (in general, the midpoint of the concentration-response curve, whichever way the signal moves) was 14.9 µM (active).
Turning to `CN[C@H]1CC[C@@H](c2ccc(Cl)c(Cl)c2)c2ccc(S(N)(=O)=O)cc21`, the compound was called inactive in test [1], in test [2], in [3], in test [4], in [5] and in [14]. Further, the compound was called inactive in test [7], in test [8], in test [15], in test [16], in [17] and in [10]. For the same compound, the outcome in [18], in test [11] and in test [13] was inactive.
Take `Cc1ccc(C)c(O)c1C`: the result in [1], in test [2], in test [3], in [4], in [5] and in test [6] was inactive. Further, the compound was called inactive in [7], in [18] and in test [13].
Take `COc1cc(C=O)ccc1O`: the call in [1], in test [2], in [3], in [4], in test [5] and in [6] was inactive. For the same compound, the compound was classed as inactive in test [7], in test [8], in test [15], in test [17] and in test [13].
With `CCOc1ccc2c(c1)C(C)=CC(C)(C)N2`, the AC50 was 58.1 µM (active) in test [1]; 151 µM (active) in [3]; 38.2 µM (active) in test [4]; 40.7 µM (active) in [6]; 155 µM (active) in test [7]; 38.2 µM (active) in [9]. Moreover, the values for the AC50 in test [12] and in test [13] were 124 µM (active) and 183 µM (active), respectively. Also, the call in test [2], in [5], in test [8], in test [16], in test [10] and in test [18] was inactive. The result in test [11] was inactive.
